Assay results as given in PubChem BioAssay (NCI).
This is part of a sample that, as a whole, favours compounds with a hit. Of some 83,000 tested, about 20% had one in any assay.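 Each cell line was grown in a 96-well plate and treated with one concentration of compound for 48 hours. Values below 10 were considered active.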 Calls of active or inactive are those of the source.

Columns and labels:
Assay in all cases: NCI-60 one-dose screen, 48 h (100 = growth as untreated, 0 = no growth, -100 = all killed)
Details in all cases: 10 µM unless noted
[1] = test system: NCI-H23 lung
[2] = test system: NCI-H226 lung
[3] = test system: NCI-H322M lung
[4] = test system: HOP-62 NSCLC
[5] = test system: NCI-H460 lung
[6] = test system: HOP-92 NSCLC
[7] = test system: NCI-H522 lung
[8] = test system: A549/ATCC NSCLC
[9] = test system: 786-0 renal
[10] = test system: COLO 205 colon
[11] = test system: DU-145 prostate
[12] = test system: K-562 leukemia
[13] = test system: MALME-3M melanoma
[14] = test system: MDA-MB-231 breast
[15] = test system: RXF 393 renal
[16] = test system: SF-268 CNS
[17] = test system: SF-295 CNS
[18] = test system: SF-539 CNS
[19] = test system: UACC-257 melanoma
[20] = test system: M14 melanoma

Measured: growth

C=C(CN1CC=CCC1)[C@@H]1CC[C@]2(COC(C)=O)CC[C@]3(C)[C@H](CC[C@@H]4[C@@]5(C)CC[C@H](O)C(C)(C)[C@@H]5CC[C@]43C)[C@@H]12
inactive: [1] 102% | [2] 92.5% | [3] 114% | [4] 107% | [5] 96.3% | [6] 92.7% | [7] 95% | [8] 95.3% | [9] 103% | [10] 105% | [11] 102% | [12] 91.7% | [13] 113% | [14] 112% | [15] 109% | [16] 106% | [17] 105% | [18] 96.8% | [19] 99.4% | [20] 97.4%

Cc1nc2cccc(NCCCCC(=O)NO)c2c(=O)n1-c1ccccc1
inactive: [1] 69.3% | [2] 83.9% | [3] 66.1% | [4] 50.3% | [5] 76.5% | [6] 43.3% | [7] 43.5% | [8] 78.8% | [9] 69.7% | [10] 62.4% | [11] 58.1% | [12] 40.9% | [13] 23.4% | [14] 77.1% | [15] 49.2% | [16] 74.6% | [17] 82.9% | [18] 49.9% | [19] 42.7% | [20] 50.4%

COc1ccc(-c2ccccc2)cc1-c1c(Nc2cc(Cl)cc(Cl)c2O)c(=O)c1=O
active: [1] 2.65% | [4] 2.04% | [5] 7.61% | [6] -24.5% | [7] -19.6% | [8] 8.72% | [13] -19.4% | [15] -13% | [17] -6.58% | [19] 2.86%
inactive: [2] 19.3% | [3] 11.3% | [9] 17.3% | [10] 48.1% | [11] 20.5% | [12] 13.5% | [14] 15% | [16] 18.3% | [18] 12.7% | [20] 24.6%

COc1ccc(N2CCN(S(=O)(=O)c3oc(-c4ccccc4)nc3C#N)CC2)cc1
inactive: [1] 57.3% | [2] 64.5% | [3] 97.6% | [4] 106% | [5] 94.8% | [6] 101% | [7] 25.2% | [8] 99.4% | [9] 85.5% | [10] 80% | [11] 104% | [12] 15.3% | [13] 69.6% | [14] 77.2% | [15] 66.4% | [16] 102% | [17] 104% | [18] 68.2% | [19] 88% | [20] 47.4%

COc1ccc(C/C(C)=C(/c2ccc(OCCN3CCCC3)cc2)c2ccc(OC(=O)NCc3ccccc3)cc2)cc1
active: [12] 1.16% | [20] -20.8%
inactive: [1] 93.6% | [2] 102% | [3] 92% | [4] 91.9% | [5] 63.8% | [6] 66.2% | [7] 92.6% | [8] 72.3% | [9] 69.8% | [10] 77% | [11] 95% | [13] 83.6% | [14] 101% | [15] 76.8% | [16] 86.5% | [17] 95.2% | [18] 82.5% | [19] 107%

Cc1ccc2c(c1)C(C)Cc1c(ncnc1-n1cnc3cc(C)ccc31)N2C (stereo not given)
inactive: [1] 34% | [2] 47.4% | [3] 63.5% | [4] 27.6% | [6] 10.4% | [9] 10.7% | [11] 10.9% | [13] 76.9% | [14] 38.5% | [15] 21.3% | [16] 25.6% | [18] 16.8% | [19] 25.6% | [20] 17.7%
active: [5] 3.51% | [7] -30% | [8] 8.39% | [10] -51.2% | [12] 6.54% | [17] 2.2%

N=c1c2c(-c3ccccc3)c(-c3ccccc3)oc2ncn1NC(=O)c1cccnc1
inactive: [1] 93.2% | [2] 108% | [3] 98.7% | [4] 102% | [5] 105% | [6] 91% | [7] 95.1% | [8] 103% | [9] 99% | [10] 115% | [11] 106% | [12] 87.8% | [13] 114% | [14] 102% | [15] 117% | [16] 106% | [17] 101% | [18] 97.2% | [19] 105% | [20] 105%

N#C/C(=N\Nc1ccc(Cl)cc1)C(=O)Nc1cc(-c2ccccc2)nn1-c1ccccc1
inactive: [2] 51.5% | [3] 11.9% | [4] 61.4% | [8] 33.8% | [9] 45.2% | [10] 65.4% | [11] 35% | [12] 12.2% | [14] 24.3% | [15] 47.1% | [16] 19.9% | [18] 52.3% | [19] 13.2% | [20] 35.6%
active: [1] 1.09% | [5] 8.34% | [6] -23.4% | [7] 7.38% | [13] 2.07% | [17] 1.62%
